# Source: PubChem BioAssay
# Several values for one entry are separate records, joined by “and”; a condition that tells them apart may be missing. Identical values can stand only once. Results filed as inconclusive are left out. Activity calls are given as the source filed them. Cut-off read from the data, not from the text of the source, unless noted: active = parasite load remaining mostly below about 12% (no sharp cut-off); inactive = mostly above about 10%.
# What was measured:
# [1] = hESC survival regulators, cell-based (AID 493140; call rule not given here;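 note: cells exposed to compounds for four days before counting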); settings: human embryonic stem cell survival screen; stronger effect = higher value
# [2] = liver-stage malaria parasite growth inhibition, primary screen, cell-based, HepG2, luciferase luminescence, HepG2 viability (AID 624349);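 note: 100% = mean of DMSO negative control wells on the same plate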; settings: P. berghei liver stage in HepG2, luciferase luminescence, concentration not given here; parasite load remaining: stronger effect = lower value; viability: measured here: HepG2 viability without parasites
# [3] = stimulators of nuclear beta-catenin in C2C12, primary screen, imaging, WNT3A-conditioned medium, mouse C2C12, NPC library (AID 1117326; in the data active = nuclear beta-catenin stimulation mostly above about 4.2%, no sharp cut-off; inactive = mostly below about 10%); settings: stronger effect = higher value
# [4] = stimulators of insulin release from INS-1E, primary screen, cell-based, 5 mM glucose, NPC library (AID 1117329;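 active = compound raises insulin release from rat beta cells at 5 mM glucose, no numeric limit stated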); settings: rat INS-1E insulin secretion, at 10 µM, stronger effect = higher value
# [5] = growth inhibition of GSK3B-pretreated HCT116 cells – cell-based, CellTiter-Glo, 0.2 to 20 µM (AID 1117336;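 active = compounds lowering colon cancer cell viability after pretreatment blocking the GSK3B kinase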); settings: HCT116 viability after GSK3B inhibitor, at 20 µM, stronger effect = higher value
# [6] = inhibition of endothelial tube formation, primary screen, imaging, VEGF stimulated, CD31 staining, tube area, NPC library (AID 1117340;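 active = compound that reduces growth-factor-driven endothelial tube area in a mixed cell culture, no cutoff stated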); settings: VEGF-stimulated ADSC/ECFC co-culture, at 10 µM, stronger effect = higher value
# [7] = glucagon-like peptide 1 release enhancers, primary assay, NCI-H716 cell line, NPC library (AID 1117341;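 active = compound raises GLP1 secretion from the human gut endocrine cells, with no numeric limit stated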); settings: NCI-H716 cells, at 10 µM, stronger effect = higher value
# [8] = HCT116 colon cancer cell growth inhibition, primary screen, CellTiter-Glo luminescence, NPC library (AID 1117342;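 active = compounds that lower survival of HCT116 colon cancer cells in the luminescence readout, no numeric limit stated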); settings: at 20 µM (top of the series)
# [9] = CellTiter-Glo luminescent readout of SW480 viability loss, NPC library primary (AID 1117343;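 active = compounds that lower viability of the colon cancer cells in the luminescence readout, with no numeric limit stated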); settings: CellTiter-Glo luminescence; at 20 µM (top of the series) unless noted
# [10] = decreased DLD-1 cellular survival, CellTiter-Glo luminescent readout, NPC compound collection, primary HTS (AID 1117346;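 active = compounds that lower survival of DLD-1 colon cancer cells in the luminescence readout, no cutoff given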); settings: DLD-1 viability, CellTiter-Glo luminescence; at 20 µM (top of the series)
# [11] = sensitizers of A549 cells to miR-34 induction, primary screen, imaging, A549 dox-inducible miR-34, nuclei and caspase counts (AID 1347080;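 active = compounds whose cell count with miR-34 switched on is under 0.7 times the count with it off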); settings: A549 miR-34 inducible, Hoechst nuclei count, 48 h
# [12] = survival rescue of mitochondrial mutant cells in low glucose, primary screen, MELAS cybrids, Rieske KO mouse fibroblasts, CellTiter-Glo (AID 1508586;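 active = mean z-score across replicates of 1.96 or higher in either the MELAS or the Rieske mutant cell line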;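 note: z relative to plate mean and SD of compound and empty wells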)
# [13] = molecular target: NAD(+) hydrolase SARM1 (Homo sapiens) (UniProt Q6SZW1); assay: SARM1 TIR NADase inhibitors, cell lysate, NAD-Glo luminescence (AID 1508614;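 active = compound whose remaining NAD level is above about 45 nM, limit read from the data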;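 note: higher remaining NAD means stronger inhibition of SARM1 NADase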); settings: SAM-TIR HEK293T lysate NADase, at 1 µM, stronger effect = higher value
# Sequence of NAD(+) hydrolase SARM1 (Homo sapiens) (Q6SZW1 whole entry, looked up, the tested form may be a part): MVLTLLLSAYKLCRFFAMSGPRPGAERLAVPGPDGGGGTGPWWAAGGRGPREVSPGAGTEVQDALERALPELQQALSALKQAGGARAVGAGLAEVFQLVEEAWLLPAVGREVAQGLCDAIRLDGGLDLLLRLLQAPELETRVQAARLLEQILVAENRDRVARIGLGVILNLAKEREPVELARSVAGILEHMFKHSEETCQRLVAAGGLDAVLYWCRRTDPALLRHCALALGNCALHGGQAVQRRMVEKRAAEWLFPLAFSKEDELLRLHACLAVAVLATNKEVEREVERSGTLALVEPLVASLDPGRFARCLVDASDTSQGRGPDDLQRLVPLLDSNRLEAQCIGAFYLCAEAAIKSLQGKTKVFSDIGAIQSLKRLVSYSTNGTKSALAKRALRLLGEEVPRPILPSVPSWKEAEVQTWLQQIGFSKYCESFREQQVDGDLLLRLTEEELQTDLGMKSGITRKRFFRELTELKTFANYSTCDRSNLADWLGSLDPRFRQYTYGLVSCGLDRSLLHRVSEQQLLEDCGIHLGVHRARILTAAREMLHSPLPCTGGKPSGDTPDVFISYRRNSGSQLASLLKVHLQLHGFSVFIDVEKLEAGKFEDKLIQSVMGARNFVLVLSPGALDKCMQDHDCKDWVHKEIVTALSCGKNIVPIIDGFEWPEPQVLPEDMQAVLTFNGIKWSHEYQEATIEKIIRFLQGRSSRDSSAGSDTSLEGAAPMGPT
# [14] = molecular target: Mitogen-activated protein kinase 7 (Homo sapiens) (UniProt Q13164); assay: ERK5 transactivation activators in reporter cells, primary screen, cell-based, HTS (AID 1508626;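 active = luciferase signal above three times the same-plate solvent-only control wells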;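 note: luciferase driven by Gal4-ERK5 fusion binding five Gal4 sites before minimal TATA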); settings: HeLa Gal4-ERK5 transactivation, 18 h, at 5 µM, stronger effect = higher value
# Sequence of Mitogen-activated protein kinase 7 (Homo sapiens) (Q13164 whole entry, looked up, the tested form may be a part): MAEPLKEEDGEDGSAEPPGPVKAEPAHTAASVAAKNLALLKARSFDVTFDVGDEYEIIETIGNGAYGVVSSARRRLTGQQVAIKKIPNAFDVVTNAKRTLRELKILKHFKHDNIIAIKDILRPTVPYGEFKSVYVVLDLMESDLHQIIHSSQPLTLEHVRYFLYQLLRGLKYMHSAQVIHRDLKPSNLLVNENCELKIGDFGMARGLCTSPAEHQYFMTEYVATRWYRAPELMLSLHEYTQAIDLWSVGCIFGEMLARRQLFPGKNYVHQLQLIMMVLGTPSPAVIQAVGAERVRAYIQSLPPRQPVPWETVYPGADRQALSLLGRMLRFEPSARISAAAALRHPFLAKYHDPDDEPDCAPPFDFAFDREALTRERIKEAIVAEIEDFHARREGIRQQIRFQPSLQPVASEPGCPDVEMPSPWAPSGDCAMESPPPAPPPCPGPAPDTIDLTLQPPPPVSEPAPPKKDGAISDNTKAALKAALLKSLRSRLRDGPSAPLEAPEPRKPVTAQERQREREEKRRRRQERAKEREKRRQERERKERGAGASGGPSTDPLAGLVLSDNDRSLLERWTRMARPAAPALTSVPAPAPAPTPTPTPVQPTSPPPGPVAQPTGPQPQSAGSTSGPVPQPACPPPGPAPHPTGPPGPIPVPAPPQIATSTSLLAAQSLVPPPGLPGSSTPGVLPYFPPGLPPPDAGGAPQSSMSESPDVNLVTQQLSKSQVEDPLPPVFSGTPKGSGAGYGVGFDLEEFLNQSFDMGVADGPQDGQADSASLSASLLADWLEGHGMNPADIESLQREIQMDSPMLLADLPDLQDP
# [15] = viability rescue of complex I mutant cybrids, primary screen, cell-based, galactose medium, ATP luminescence (AID 1645843;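 active = z-score of at least 1.8 in each of two replicates, scored against plate mean and spread of sample wells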;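 note: positive z means more ATP and so rescue of galactose-driven cybrid death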); settings: complex I mutant cybrid cells, 72 h, stronger effect = higher value
# [16] = molecular target: ATP-dependent translocase ABCB1 (Homo sapiens) (UniProt P08183); assay: MDR1 (ABCB1) efflux transporter inhibition, cell-based (AID 377; in the data active = fluorescence slope change above about 50%); settings: MDR1-expressing cells, fluorescent substrate accumulation slope; stronger effect = higher value; concentration not given here
# Sequence of ATP-dependent translocase ABCB1 (Homo sapiens) (P08183 whole entry, looked up): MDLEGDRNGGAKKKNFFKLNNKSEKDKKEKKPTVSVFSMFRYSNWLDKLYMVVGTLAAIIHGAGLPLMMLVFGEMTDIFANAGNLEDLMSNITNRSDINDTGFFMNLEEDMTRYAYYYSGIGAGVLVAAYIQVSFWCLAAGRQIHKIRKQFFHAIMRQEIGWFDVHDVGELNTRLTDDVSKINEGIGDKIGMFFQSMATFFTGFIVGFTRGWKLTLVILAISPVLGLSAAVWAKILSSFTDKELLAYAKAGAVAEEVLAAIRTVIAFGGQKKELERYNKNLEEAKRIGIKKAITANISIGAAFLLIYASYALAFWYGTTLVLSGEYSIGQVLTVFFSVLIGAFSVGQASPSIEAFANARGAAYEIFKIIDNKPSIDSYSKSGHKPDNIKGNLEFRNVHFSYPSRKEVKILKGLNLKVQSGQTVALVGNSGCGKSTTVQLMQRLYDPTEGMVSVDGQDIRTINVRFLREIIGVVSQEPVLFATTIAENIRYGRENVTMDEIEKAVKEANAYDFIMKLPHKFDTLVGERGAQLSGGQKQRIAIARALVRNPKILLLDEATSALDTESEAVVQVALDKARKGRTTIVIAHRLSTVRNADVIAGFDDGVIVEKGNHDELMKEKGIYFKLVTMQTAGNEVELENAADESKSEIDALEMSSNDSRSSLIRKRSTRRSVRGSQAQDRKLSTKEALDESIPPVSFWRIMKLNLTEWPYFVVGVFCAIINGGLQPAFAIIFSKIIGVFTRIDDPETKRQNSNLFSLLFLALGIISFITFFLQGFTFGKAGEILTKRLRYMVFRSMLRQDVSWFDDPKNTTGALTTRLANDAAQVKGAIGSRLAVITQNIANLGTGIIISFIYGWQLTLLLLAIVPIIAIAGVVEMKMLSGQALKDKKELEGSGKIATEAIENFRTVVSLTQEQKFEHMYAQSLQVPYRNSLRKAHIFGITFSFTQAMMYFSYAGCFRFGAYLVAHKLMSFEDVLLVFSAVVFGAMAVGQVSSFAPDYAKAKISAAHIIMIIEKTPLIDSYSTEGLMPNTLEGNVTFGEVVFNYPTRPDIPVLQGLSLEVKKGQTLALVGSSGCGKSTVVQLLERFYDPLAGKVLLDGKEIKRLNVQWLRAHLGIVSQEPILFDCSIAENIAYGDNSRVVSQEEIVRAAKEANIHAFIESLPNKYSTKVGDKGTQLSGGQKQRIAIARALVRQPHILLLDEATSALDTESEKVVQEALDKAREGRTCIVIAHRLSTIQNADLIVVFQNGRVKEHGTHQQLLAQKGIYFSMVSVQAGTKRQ
# [17] = stronger effect = lower value, cell number ratio, induced over uninduced
# [18] = measured here: relative caspase fold change +Dox/-Dox
# [19] = measured here: total cells with miR-34 induction, stronger effect = lower value
# [20] = measured here: total cells without miR-34 induction
# [21] = MELAS cybrid survival, CellTiter-Glo 48 h, stronger effect = higher value
# [22] = Rieske KO mouse fibroblast survival, CellTiter-Glo 72 h
smiles,measurement,setting,value
CC(C)(C)NC[C@H](O)COc1cccc2c1CCCC2=O,survival,[1],3.08 (inactive)
same,parasite load remaining,[2],68.1% (inactive)
same,viability,[2],89.1%
same,nuclear beta-catenin stimulation,[3]; at 10 µM,0% (inactive)
same,nuclear beta-catenin stimulation,"[3]; stimulation, at 2 µM",0.3%
same,insulin secretion stimulation,[4],3.7% (inactive)
same,viability decrease,[5],17.1% (inactive)
same,tube area decrease,[6],1% (inactive)
same,GLP1 secretion stimulation,[7],8.6% (inactive)
same,inhibition of viability,[8],13.8% (inactive)
same,viability decrease (inhibition),[9],-11.3% (inactive)
same,viability decrease (inhibition),[10],2.7% (inactive)
same,fold change,[11]; [17],0.883 (inactive)
same,fold change,[11]; [18],1.03
same,cell count,[11]; [19],9340
same,cell count,[11]; [20],10600
same,z-score,[12]; [21],0.581 (inactive)
same,z-score,[12]; [22],0.045
same,remaining NAD,[13],10 nM (inactive)
same,luciferase signal,[14],88 AU (inactive)
C=CCN1C[C@H](C(=O)N(CCCN(C)C)C(=O)NCC)C[C@@H]2c3cccc4[nH]cc(c34)C[C@H]21,parasite load remaining,[2],25.1% (inactive)
same,viability,[2],72%
same,nuclear beta-catenin stimulation,[3]; at 10 µM,-1.1% (inactive)
same,nuclear beta-catenin stimulation,"[3]; stimulation, at 2 µM",0.7%
same,insulin secretion stimulation,[4],0% (inactive)
same,viability decrease,[5],-6.9% (inactive)
same,tube area decrease,[6],-11.9% (inactive)
same,GLP1 secretion stimulation,[7],0.5% (inactive)
same,inhibition of viability,[8],-2% (inactive)
same,viability decrease (inhibition),[9],22.3% (inactive)
same,viability decrease (inhibition),[10],59% (active)
same,fold change,[11]; [17],0.881 (inactive)
same,fold change,[11]; [18],1.06
same,cell count,[11]; [19],8560
same,cell count,[11]; [20],9720
same,z-score,[12]; [21],-0.306 (inactive)
same,z-score,[12]; [22],-1.44
same,z-score,[15],-0.085 (inactive)
Cc1ncc(C[n+]2csc(CCO)c2C)c(N)n1,fluorescence slope change,[16],80.3% (active)
same,survival,[1],12.6 (inactive)
same,parasite load remaining,[2],161% (inactive) and 60.9% (inactive)
same,viability,[2],98.2% and 74.9%
same,nuclear beta-catenin stimulation,[3]; at 10 µM,-1.9% (inactive)
same,nuclear beta-catenin stimulation,"[3]; stimulation, at 2 µM",-0.8%
same,insulin secretion stimulation,[4],3.8% (inactive)
same,viability decrease,[5],-12.9% (inactive)
same,tube area decrease,[6],-6.7% (inactive)
same,GLP1 secretion stimulation,[7],-1.3% (inactive)
same,inhibition of viability,[8],5% (inactive)
same,viability decrease (inhibition),[9],7.9% (inactive)
same,viability decrease (inhibition),[10],1.8% (inactive)
same,fold change,[11]; [17],0.836 (inactive)
same,fold change,[11]; [18],1.04
same,cell count,[11]; [19],8780
same,cell count,[11]; [20],10500
same,z-score,[12]; [21],0.823 (inactive)
same,z-score,[12]; [22],0.201
same,remaining NAD,[13],10 nM (inactive)
same,luciferase signal,[14],44 AU (inactive)
CC(=O)OCC(=O)[C@@]1(O)CC[C@H]2[C@@H]3CCC4=CC(=O)C=C[C@]4(C)[C@@]3(F)[C@@H](O)C[C@@]21C,survival,[1],8 (inactive)
same,parasite load remaining,[2],53.1% (inactive) and 126% (inactive)
same,viability,[2],50.3% and 103%
same,nuclear beta-catenin stimulation,[3]; at 10 µM,0.8% (inactive)
same,nuclear beta-catenin stimulation,"[3]; stimulation, at 2 µM",0%
same,insulin secretion stimulation,[4],-2.1% (inactive)
same,viability decrease,[5],9.45% (inactive)
same,tube area decrease,[6],-21.7% (inactive)
same,GLP1 secretion stimulation,[7],3.3% (inactive)
same,inhibition of viability,[8],-4.3% (inactive)
same,viability decrease (inhibition),[9],42.5% (inactive)
same,viability decrease (inhibition),[10],23% (inactive)
same,fold change,[11]; [17],0.893 (inactive)
same,fold change,[11]; [18],1.25
same,cell count,[11]; [19],4910
same,cell count,[11]; [20],5500
same,z-score,[12]; [21],-1.23 (inactive)
same,z-score,[12]; [22],0.0318
same,remaining NAD,[13],10 nM (inactive)
CCCCN1C[C@H](O)[C@@H](O)[C@H](O)[C@H]1CO,parasite load remaining,[2],45.7% (inactive)
same,viability,[2],77.5%
same,nuclear beta-catenin stimulation,[3]; at 10 µM,2.8% (inactive)
same,nuclear beta-catenin stimulation,"[3]; stimulation, at 2 µM",0.2%
same,insulin secretion stimulation,[4],-1.2% (inactive)
same,viability decrease,[5],-13.2% (inactive)
same,tube area decrease,[6],8.1% (inactive)
same,GLP1 secretion stimulation,[7],-0.1% (inactive)
same,inhibition of viability,[8],-0.5% (inactive)
same,viability decrease (inhibition),[9],23.4% (inactive)
same,viability decrease (inhibition),[10],3.5% (inactive)
same,fold change,[11]; [17],0.88 (inactive)
same,fold change,[11]; [18],0.958
same,cell count,[11]; [19],9280
same,cell count,[11]; [20],10500
same,z-score,[12]; [21],0.308 (inactive)
same,z-score,[12]; [22],-0.247
same,z-score,[15],0.145 (inactive)
CC[C@H](c1ccc(O)cc1)[C@@H](CC)c1ccc(O)cc1,parasite load remaining,[2],16.7% (inactive)
same,viability,[2],82%
same,nuclear beta-catenin stimulation,[3]; at 10 µM,11.6% (inactive)
same,nuclear beta-catenin stimulation,"[3]; stimulation, at 2 µM",2.5%
same,insulin secretion stimulation,[4],1.4% (inactive)
same,viability decrease,[5],89.6% (active)
same,tube area decrease,[6],20.9% (inactive)
same,GLP1 secretion stimulation,[7],40% (active)
same,inhibition of viability,[8],97% (active)
same,viability decrease (inhibition),[9],118% (active)
same,viability decrease (inhibition),[10],101% (active)
same,fold change,[11]; [17],0.78 (inactive)
same,fold change,[11]; [18],0.948
same,cell count,[11]; [19],7720
same,cell count,[11]; [20],9900
same,z-score,[12]; [21],-1.4 (inactive)
same,z-score,[12]; [22],-0.231
same,remaining NAD,[13],10 nM (inactive)
same,z-score,[15],-0.325 (inactive)
CCN[C@H]1CN(CCCOC)S(=O)(=O)c2sc(S(N)(=O)=O)cc21,survival,[1],9.25 (inactive)
same,parasite load remaining,[2],113% (inactive) and 65.9% (inactive)
same,viability,[2],109% and 72.4%
same,nuclear beta-catenin stimulation,[3]; at 10 µM,1.3% (inactive)
same,nuclear beta-catenin stimulation,"[3]; stimulation, at 2 µM",1.1%
same,insulin secretion stimulation,[4],3.9% (inactive)
same,viability decrease,[5],-7.1% (inactive)
same,tube area decrease,[6],-15% (inactive)
same,GLP1 secretion stimulation,[7],0.6% (inactive)
same,inhibition of viability,[8],6.4% (inactive)
same,viability decrease (inhibition),[9],7.5% (inactive)
same,viability decrease (inhibition),[10],14.9% (inactive)
same,fold change,[11]; [17],0.831 (inactive)
same,fold change,[11]; [18],1.12
same,cell count,[11]; [19],8040
same,cell count,[11]; [20],9670
same,z-score,[12]; [21],0.333 (inactive)
same,z-score,[12]; [22],0.0327
same,remaining NAD,[13],10 nM (inactive)
CCOc1ccccc1OCCN[C@H](C)Cc1ccc(OC)c(S(N)(=O)=O)c1,parasite load remaining,[2],30.6% (inactive)
same,viability,[2],71%
same,nuclear beta-catenin stimulation,[3]; at 10 µM,0.2% (inactive)
same,nuclear beta-catenin stimulation,"[3]; stimulation, at 2 µM",3%
same,insulin secretion stimulation,[4],1.6% (inactive)
same,viability decrease,[5],4.2% (inactive)
same,tube area decrease,[6],-2.4% (inactive)
same,GLP1 secretion stimulation,[7],2.3% (inactive)
same,inhibition of viability,[8],4.1% (inactive)
same,viability decrease (inhibition),[9],6.6% (inactive)
same,viability decrease (inhibition),[10],5.8% (inactive)
same,fold change,[11]; [17],0.868 (inactive)
same,fold change,[11]; [18],1.51
same,cell count,[11]; [19],9140
same,cell count,[11]; [20],10500
same,z-score,[12]; [21],-0.622 (inactive)
same,z-score,[12]; [22],-1.24
same,remaining NAD,[13],10 nM (inactive)
same,z-score,[15],-0.32 (inactive)
CCOC(=O)/C=C(C)/C=C/C=C(C)/C=C/c1c(C)cc(OC)c(C)c1C,parasite load remaining,[2],13.4% (inactive)
same,viability,[2],74%
same,nuclear beta-catenin stimulation,[3]; at 10 µM,-2.1% (inactive)
same,nuclear beta-catenin stimulation,"[3]; stimulation, at 2 µM",-0.4%
same,insulin secretion stimulation,[4],2.6% (inactive)
same,viability decrease,[5],62.2% (active)
same,tube area decrease,[6],3.9% (inactive)
same,GLP1 secretion stimulation,[7],-2.9% (inactive)
same,inhibition of viability,[8],59.4% (active)
same,viability decrease (inhibition),[9],60.3% (active)
same,viability decrease (inhibition),[10],25.3% (inactive)
same,fold change,[11]; [17],0.857 (inactive)
same,fold change,[11]; [18],1
same,cell count,[11]; [19],9250
same,cell count,[11]; [20],10800
same,z-score,[12]; [21],0.196 (inactive) and -0.0105 (inactive)
same,z-score,[12]; [22],0.164 and -0.496
same,z-score,[15],-1.38 (inactive)
